Source: PubChem BioAssay AID1626 (SRMLSC, 2009)
In all, about 220,000 compounds went through this assay and about 2,000 (0.91%) were called active. Inconclusive results (about 2%) are left out. These entries were drawn from the full list. Results with a measured potency or affinity are listed apart. Values without a mark were called inactive. No stated cut-off is given here; in the data, inconclusive means inhibition above about 80% without an active follow-up result; inactive means below that; test concentration not stated here.

Test: M. tuberculosis H37Rv growth inhibitors, H37Rv strain (AID 1626);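 further: bacteria incubated seven days before Alamar blue readout; 0% = bacteria only wells and 100% = bacteria with antibiotic wells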
Settings: active compounds read high, concentration not given here

Structure (SMILES)	inhibition
O=C(c1ccc(F)cc1F)N1CCN(c2ncccn2)CC1	3.87%
Cc1[nH]c2ccccc2c1/C=N/O	57.2%
Cc1[nH]c2ccccc2c1/C=N/n1cnnc1	3.82%
N#CC(C(=O)CCN1C(=O)C2CC=CCC2C1=O)c1nc2ccccc2[nH]1 (stereo unspecified)	-15.5%
O=C(Nc1nc2ccccc2[nH]1)C1CC1	-2.55%
N#CC(C(=O)C1CCCCC1)c1nc2ccccc2[nH]1 (stereo unspecified)	56.9%
O=C(Nc1nc2ccccc2[nH]1)C1CCCC1	-2.34%
O=C(c1ccc2c(c1)OCCO2)C1CCN(C(=O)c2ccc(F)c(F)c2)CC1	5.15%
Cc1cc(C)c(C(=O)C[n+]2cccc(C(N)=O)c2)c(C)c1	-6.58%
Cc1oc(-c2ccccc2)nc1C(=O)N1CCN(c2ccc(F)cc2)CC1	0.48%
O=C1N=C(N2CCOCC2)S/C1=C\c1ccc(-c2ccccc2Cl)o1	2.45%
Cc1ccccc1-c1ccc(/C=C2/SC(N3CCOCC3)=NC2=O)o1	-0.65%
CS(=O)(=O)c1ccc2nc(NC(=O)C3CCCO3)sc2c1 (stereo unspecified)	-7.03%
CSc1ccc(CN(C)Cc2nc3ccccc3c(=O)[nH]2)cc1	-5.14%
CCN(Cc1nc2ccccc2c(=O)[nH]1)Cc1nc2cc(OC)c(OC)cc2c(=O)[nH]1	-5.3%
CCN(Cc1cc(=O)n2ccsc2n1)Cc1nc2ccccc2c(=O)[nH]1	-0.5%
COc1cc2nc(CN(C)Cc3nc4ccccc4c(=O)[nH]3)[nH]c(=O)c2cc1OC	-3.41%
Cc1nn(CC(=O)NC(C)c2ccccc2)c(=O)c2ccccc12 (stereo unspecified)	-2.29%
CC1Cc2ccccc2N1C(=O)CSc1nc2c(c(=O)n(C)c(=O)n2C)n1Cc1ccc(F)cc1 (stereo unspecified)	-3.29%
COCCn1c(NC(=S)NC(=O)C23CC4CC(CC(C4)C2)C3)cc(=O)[nH]c1=O	-0.61%
COC(=O)c1cccc(-n2c(CCC(=O)O)ccc2-c2cccs2)c1	6.42%
CCN(CC)c1ccc(N=Cc2ccccc2[N+](=O)[O-])cc1	15.5%
CN(/N=C/c1ccc([N+](=O)[O-])o1)c1ccccc1	1.22%
COc1cccc(CC2(CO)CCCN(C/C=C/c3ccccc3OC)C2)c1 (stereo unspecified)	39.9%

Structure (SMILES)	inhibition
COc1ccc(/C=C/CN2CCCC(CO)(Cc3cccc(Cl)c3)C2)cc1 (stereo unspecified)	2.62%
NC(=S)NC1CC2C=CC1C2 (stereo unspecified)	-6.06%
CN1CCN(S(=O)(=O)c2cccc(C(=O)Nc3nccs3)c2)CC1	-4.26%
O=C1NC(=O)/C(=C/c2cccc(O)c2)N1	8.98%
O=C(Cc1ccccc1)Nc1ccc(SC(F)F)cc1	1.19%
O=C(COC(=O)Cc1ccccc1F)Nc1ccc(SC(F)F)cc1	91.8%
O=C(O)CC/C(=N/NC(=O)c1cccs1)c1ccccc1	7.05%
O=C(CCC1CCCCC1)NCCN1C2=NC[C@H](Cc3ccccc3)N2C[C@H]1Cc1ccc(O)cc1	9.81%
O=C(CCC1CCCCC1)NCCN1C2=NC[C@@H](Cc3ccccc3)N2C[C@H]1Cc1ccc(O)cc1	39.5%
COc1ccc(C[C@H]2CN3C(=NC[C@H]3C)N2CCNC(=O)CCC2CCCCC2)cc1	-3.43%
COc1ccc(C[C@H]2CN3C(=NC[C@@H]3C)N2CCNC(=O)CCC2CCCCC2)cc1	-3.39%
NC(=O)c1nn(-c2ccccc2)nc1NC(=O)Cn1nnc(-c2ccccc2)n1	9.3%
Cc1ccc(CS(=O)(=O)Cc2ccc(C(=O)NCc3cccs3)o2)cc1	3.64%
CC(C)c1cccc(C(C)C)c1OCCCCN1CCCC1	10.1%
O=C(CCn1cccc1)N1CCc2ccccc21	6.64%
CCOC(=O)c1ccccc1NC(=O)COC(=O)C1=COCCO1	71.3%
CC(C)(C)c1ccc(NC(=O)COC(=O)C2=COCCO2)cc1	74%
CC(C)c1ccc(NC(=O)COC(=O)C2=COCCO2)cc1	78.6%
Cc1ccc(NC(=O)COC(=O)C2=COCCO2)cc1	60.1%
NS(=O)(=O)c1ccc(NS(=O)(=O)c2ccc(NC(=S)Nc3ccccc3)cc2)cc1	7.44%
CC(=O)C1=C(C)NC(=O)CC1c1ccc(F)cc1 (stereo unspecified)	-1.68%
COc1cc([N+](=O)[O-])ccc1NC(=O)/C=C\C(=O)O	2.65%
COc1ccc(CC(=O)Nc2ccccc2N2CCCCC2)cc1OC	6.94%
Cn1cnnc1-c1cccc(NC(=O)c2cc(F)c(F)cc2Cl)c1	-5.29%

Structure (SMILES)	inhibition
O=C(NC1CCCC1)C(c1ccccc1)N(Cc1ccco1)C(=O)Cc1cccs1 (stereo unspecified)	2.16%
O=C(CCn1c(=O)[nH]c2ccccc2c1=O)Nc1ccccc1	-7.56%
O=c1cc(C(F)F)oc2c1ccc1ccccc12	1.35%
O=c1cc(C(F)(F)F)oc2c1ccc1ccccc12	-2.31%
COc1ccc(C(=O)C2CCCN(C(=O)c3cccnc3SC)C2)c(C)c1 (stereo unspecified)	-5.65%
NS(=O)(=O)c1ccc(CCNCc2cccs2)cc1	1.78%
COc1ccc(NC(=O)c2ccco2)cc1N	-14.7%
CCOC(=O)C1C(=O)CC(C)(O)C(C(=O)OCC)C1c1ccc(SC)cc1 (stereo unspecified)	9.27%
COc1cccc(C2CC(=O)N3CN(c4cccc(Cl)c4C)CSC3=C2C#N)c1OC (stereo unspecified)	-1.72%
COc1ccc(N2CSC3=C(C#N)C(c4cc(OC)ccc4OC)CC(=O)N3C2)c(OC)c1 (stereo unspecified)	-0.31%
CCc1ccc(N2CSC3=C(C#N)C(c4cccs4)CC(=O)N3C2)cc1 (stereo unspecified)	22.1%
COc1ccc(N2CSC3=C(C#N)C(c4cc(OC)c(OC)cc4OC)CC(=O)N3C2)c(OC)c1 (stereo unspecified)	15%
Cc1ccc(N2CSC3=C(C#N)C(c4cccs4)CC(=O)N3C2)cc1 (stereo unspecified)	7.29%
COc1ccc(OC)c(C2CC(=O)N3CN(c4ccccc4)CSC3=C2C#N)c1 (stereo unspecified)	0.68%
CC(=O)OC(C)CS(=O)(=O)c1ccccc1 (stereo unspecified)	-4.77%
CCN(c1cccc(C)c1)C(C(=O)Nc1ccc(OC)cc1)c1cc2c(cc1[N+](=O)[O-])OCO2 (stereo unspecified)	1.06%
Cc1ccc(C(=O)Nc2cccnc2)cc1[N+](=O)[O-]	-3.36%
CCc1nc(SCc2cccnc2)[nH]c(=O)c1C	-4.49%
COc1ccc(CN2C(=O)N(c3ccc(OC)cc3)C(=O)C2CC(=O)Nc2ccccc2)cc1 (stereo unspecified)	6.5%
CCCc1cc(=O)oc2c(CN3CCCC3)c(O)ccc12	-6.61%
CCCCN(C)C(=O)c1ccc(CS(=O)(=O)c2ccccc2C)o1	-5.74%
NNC(=O)CN1C(c2cccc(Cl)c2)=Nc2ccc(Br)cc2C1c1ccccc1 (stereo unspecified)	-2.26%
COc1ccc(C2=Nc3ccc(C)cc3C(c3ccccc3)N2CC(=O)NN)cc1 (stereo unspecified)	-0.28%
COC(=O)CN1C(c2ccccc2)=Nc2ccc(Cl)cc2C1c1ccccc1 (stereo unspecified)	0.35%

Structure (SMILES)	inhibition
COC(=O)CN1C(c2ccc(Cl)cc2)=Nc2ccc(Cl)cc2C1c1ccccc1 (stereo unspecified)	79.4%
O=C1/C(=C/c2ccc(F)c(F)c2)CSc2sccc21	12.2%
CCCCNS(=O)(=O)c1ccc2nc(-c3cccs3)cc(C(=O)NCC(OC)OC)c2c1	3.68%
COc1ccc(NC(=O)NC23CC4CC(CC(C4)C2)C3)cc1OC	25.7%
CCOc1ccc(NC(=O)Nc2ccc(NC(C)=O)cc2)cc1	-1.52%
COC(=O)c1ccc(Cl)c(NC(=O)NC23CC4CC(CC(C4)C2)C3)c1	2.38%
COC(=O)c1cccc(NC(=O)Nc2ccc(Cl)c(Cl)c2)c1	51.3%
CCCc1cc(=O)oc2cc(C)cc(OCC(=O)O)c12	-0.53%
COC(CNC(=O)c1cc(-c2ccncc2)nc2ccc(S(=O)(=O)N3CCOCC3)cc12)OC	-0.15%
CN(C)CCc1nn[nH]n1	-3.39%
COc1cc(NC(=O)c2ccc(F)cc2)c(OC)cc1Cl	6.81%
COc1ccc(NC(=O)c2c(F)c(F)c(F)c(F)c2F)cc1Cl	0.77%
COc1ccccc1N1CCN(Cc2nc(N)nc(Nc3ccc(C)cc3)n2)CC1	48.7%
COc1ccc(Nc2nc(N)nc(CN3CCN(c4ccc(F)cc4)CC3)n2)cc1	2.63%
COc1ccccc1N1CCN(Cc2nc(N)nc(Nc3ccccc3)n2)CC1	-1.85%
COc1cccc(N2CCN(Cc3nc(N)nc(Nc4ccccc4)n3)CC2)c1	0.52%
CCOC(=O)c1ccc(NC(=S)Nc2cccc(N)n2)cc1	59.5%
CCCNc1nc2c(c(=O)[nH]c(=O)n2C)n1Cc1cccc(Br)c1	1.4%
CCOc1ccc(NC(=O)CN2C(=O)S/C(=C/c3cccn3C)C2=O)cc1	0.02%
CCC(C)NC(=O)CCNS(=O)(=O)c1ccc(Br)cc1 (stereo unspecified)	-4.65%
CCn1nccc1C(=O)Nc1nccs1	-3.43%
NS(=O)(=O)c1cccnc1Nc1cccc(C(F)(F)F)c1	3.67%
c1ccc(Oc2nc(-c3cccnc3)nc3ccccc23)cc1	8.16%
Cc1ccc(Oc2nc(-c3cccnc3)nc3ccccc23)c([N+](=O)[O-])n1	7.05%
